# PubChem BioAssay (EPA / NIEHS)
# Inconclusive results are not listed. The source made the active and inactive calls. The calls were made as follows, unless noted: active = hit-call score of the fitted dose curve at least 0.9, where 1 is the maximum; inconclusive = response in the unintended direction; inactive = score below 0.9.
# Tests used:
# PGR (gene 5241) [1] = molecular target: PGR (gene 5241) (UniProt P06401); assay: TOX21_PR_BLA_Followup_Agonist_ratio: Tox21 HEK293 Progesterone Receptor (PR) Agonism Beta-lactamase Follow-Up Assay, Ratio (AID 2283933)
# Sequence of PGR (gene 5241) (P06401 whole entry, looked up): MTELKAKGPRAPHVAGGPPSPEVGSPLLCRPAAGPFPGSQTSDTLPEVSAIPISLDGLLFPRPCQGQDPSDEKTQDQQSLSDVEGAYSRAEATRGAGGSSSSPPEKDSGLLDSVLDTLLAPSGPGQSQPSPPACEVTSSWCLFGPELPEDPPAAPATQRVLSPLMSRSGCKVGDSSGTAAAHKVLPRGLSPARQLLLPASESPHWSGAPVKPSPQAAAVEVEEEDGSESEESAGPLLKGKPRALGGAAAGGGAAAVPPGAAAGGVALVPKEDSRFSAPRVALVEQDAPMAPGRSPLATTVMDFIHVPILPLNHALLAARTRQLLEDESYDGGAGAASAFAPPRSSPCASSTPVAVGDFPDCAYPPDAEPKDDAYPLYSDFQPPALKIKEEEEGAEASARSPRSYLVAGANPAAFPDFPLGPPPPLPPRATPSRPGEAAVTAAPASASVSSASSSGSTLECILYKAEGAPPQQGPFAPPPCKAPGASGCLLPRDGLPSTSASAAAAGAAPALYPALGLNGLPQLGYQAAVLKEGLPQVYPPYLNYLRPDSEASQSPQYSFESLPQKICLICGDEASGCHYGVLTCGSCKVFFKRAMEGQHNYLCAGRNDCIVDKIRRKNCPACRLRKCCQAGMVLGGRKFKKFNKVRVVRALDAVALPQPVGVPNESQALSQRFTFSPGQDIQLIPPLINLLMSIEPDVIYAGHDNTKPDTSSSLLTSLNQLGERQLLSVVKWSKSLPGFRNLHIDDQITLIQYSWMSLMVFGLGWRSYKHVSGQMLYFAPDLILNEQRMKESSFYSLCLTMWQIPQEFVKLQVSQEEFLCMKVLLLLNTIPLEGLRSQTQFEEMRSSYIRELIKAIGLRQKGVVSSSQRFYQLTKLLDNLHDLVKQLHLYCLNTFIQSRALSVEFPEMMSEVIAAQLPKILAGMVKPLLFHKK
# Procedure, shortened: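 Cells were seeded and held 6 hr before compound addition, exposed for 16 hr at 37C, then given FRET substrate for 2 hr at room temperature. Agonism was scored from the blue/green substrate cleavage ratio against DMSO controls.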
# PGR (gene 5241) [2] = molecular target: PGR (gene 5241) (UniProt P06401); assay: TOX21_PR_BLA_Followup_Antagonist_ratio: Tox21 HEK293 Progesterone Receptor (PR) Antagonism Beta-lactamase Follow-Up Assay, Ratio (AID 2283934);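 also: PR-UAS-bla HEK293T cells stimulated with 1 nM R5020 agonist for 16 hr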
# Procedure, shortened: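 Cells are plated, rested 6 hr, then dosed with test compound in DMSO and challenged with 1 nM promegestone. After 16 hr incubation, substrate loading for 2 h at room temperature precedes fluorescence reading; viability is measured in the same wells.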
# [3] = TOX21_PR_BLA_Followup_Agonist_viability: Viability Assessment in the Tox21 HEK293 Progesterone Receptor (PR) Agonism Beta-lactamase Follow-Up Assay (AID 2283935);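 also: signal loss means lower viability so actives are cytotoxic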
# Procedure, shortened: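 Cells were plated in medium with 2% charcoal-stripped FBS and rested 6 hr. Compounds in DMSO were then added for 16 hr at 37C, followed by the FRET substrate step and CellTiter-Glo luminescence after 30 min.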
# [4] = TOX21_PR_BLA_Followup_Antagonist_viability: Viability Assessment in the Tox21 HEK293 Progesterone Receptor (PR) Antagonism Beta-lactamase Follow-Up Assay (AID 2283936);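 also: cells exposed to compound with R5020 agonist for 16 h; hits lower the luminescence signal meaning cytotoxicity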
# Procedure, shortened: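 PR-UAS-bla HEK293T cells in medium with 2% charcoal-stripped FBS were treated with compounds plus R5020 for 16 hr at 37C. After the beta-lactamase read, CellTiter-Glo was added to the same wells and luminescence read after 30 min at room temperature.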
# PGR (gene 5241) [5] = molecular target: PGR (gene 5241) (UniProt P06401); assay: TOX21_PR_LUC_Followup_Agonist: Tox21 HEK293 Progesterone Receptor (PR) Agonism Luciferase Follow-Up Assay (AID 2283937; active = hit-call score of the fitted dose curve at least 0.9, where 1 is the maximum; inactive = score below 0.9)
# Procedure, shortened: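 Seed HEK293-PR-A-luc cells, wait 5 h, add compounds in DMSO, incubate 16 h at 37C, add ONE-Glo, read luminescence after 30 min. Activity is increase over DMSO controls; run with a viability counter-screen.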
# PGR (gene 5241) [6] = molecular target: PGR (gene 5241) (UniProt P06401); assay: TOX21_PR_LUC_Followup_Antagonist: Tox21 HEK293 Progesterone Receptor (PR) Antagonism Luciferase Follow-Up Assay (AID 2283938);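 also: curve fitted upward as signal gain over DMSO baseline despite antagonist label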
# Procedure, shortened: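 HEK293-PR-A-luc cells, 3,000/well, preincubated 5 h at 37C before compound addition in DMSO; 16 h compound exposure at 37C. ONE-Glo luciferase luminescence read after 30 min at room temperature, fitted relative to DMSO baseline.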
# [7] = TOX21_PR_LUC_Followup_Antagonist_viability: Viability Assessment in the Tox21 HEK293 Progesterone Receptor (PR) Antagonism Luciferase Follow-Up Assay (AID 2283940)
# Procedure, shortened: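 HEK293-PR-A-luc, 3,000 cells/well; 5 h at 37C/0% CO2; compound pin transfer; 16 h incubation; CellTiter-Glo ATP luminescence, signal loss = cytotoxicity.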
# [8] = TOX21_PR_LUC_Followup_Agonist_viability: Viability Assessment in the Tox21 HEK293 Progesterone Receptor (PR) Agonism Luciferase Follow-Up Assay (AID 2283941);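 also: loss of signal means cytotoxicity so actives lower viability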
# Procedure, shortened: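 Multiplexed viability endpoint of the PR agonist luciferase follow-up: HEK293-PR-A-luc cells treated 16 h at 37C, with viability scored as decrease in CellTiter-Glo ATP signal.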
# [9] = molecular target: Thyroid hormone receptor alpha (Rattus norvegicus) + Thyroid hormone receptor beta (Rattus norvegicus) (UniProt P18113+P63059); assay: TOX21_TR_LUC_GH3_Antagonist_Followup: Tox21 GH3 Thyroid Hormone Receptor Antagonism Luciferase Follow-Up Assay (AID 2283942)
# Procedure, shortened: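 In a GH3 luciferase reporter line, test chemicals spanning 92 uM to 5nM final are co-incubated 24 h with 1.0 nM T3. Activity is expressed as relative luminescence units and analysed relative to DMSO.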
# THRA (gene 7067) = THRA (gene 7067) (UniProt P10827); assay: TOX21_TRA_COA_Antagonist_Followup_ratio: Tox21 Thyroid Hormone Receptor alpha Antagonism through Coactivator Recruitment Follow-Up Assay, Ratio (AID 2283953)
# Sequence of THRA (gene 7067) (P10827 whole entry, looked up, the tested form may be a part): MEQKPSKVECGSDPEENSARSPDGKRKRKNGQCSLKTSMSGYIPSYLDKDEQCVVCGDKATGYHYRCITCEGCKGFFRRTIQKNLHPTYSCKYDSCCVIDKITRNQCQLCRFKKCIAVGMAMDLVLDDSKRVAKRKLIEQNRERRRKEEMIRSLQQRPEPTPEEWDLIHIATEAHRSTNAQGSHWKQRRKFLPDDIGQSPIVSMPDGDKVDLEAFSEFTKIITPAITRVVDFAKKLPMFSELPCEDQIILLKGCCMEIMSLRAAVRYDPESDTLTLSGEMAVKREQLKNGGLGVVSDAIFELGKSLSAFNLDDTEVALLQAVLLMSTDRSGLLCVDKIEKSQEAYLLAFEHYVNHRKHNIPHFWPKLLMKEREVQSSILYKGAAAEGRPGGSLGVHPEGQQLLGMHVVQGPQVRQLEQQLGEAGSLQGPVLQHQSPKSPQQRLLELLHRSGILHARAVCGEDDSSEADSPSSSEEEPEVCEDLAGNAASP
# Procedure, shortened: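 GST-TRα LBD 2.5 nM, BSA 0.10%, + cpd; then FITC-SRC-2 peptide 200 nM + Tb-anti-GST Ab 2 nM. TR-FRET ratio 520/495 nm. Norm: DMSO = 0%, T3 = 100%.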
# THRB (gene 7068) [10] = molecular target: THRB (gene 7068) (UniProt P10828); assay: TOX21_TRB_BLA_Antagonist_Followup_ratio: Tox21 Thyroid Hormone Receptor beta Antagonism Beta-lactamase (BLA) Follow-Up Assay, Ratio (AID 2283958)
# Sequence of THRB (gene 7068) (P10828 whole entry, looked up, the tested form may be a part): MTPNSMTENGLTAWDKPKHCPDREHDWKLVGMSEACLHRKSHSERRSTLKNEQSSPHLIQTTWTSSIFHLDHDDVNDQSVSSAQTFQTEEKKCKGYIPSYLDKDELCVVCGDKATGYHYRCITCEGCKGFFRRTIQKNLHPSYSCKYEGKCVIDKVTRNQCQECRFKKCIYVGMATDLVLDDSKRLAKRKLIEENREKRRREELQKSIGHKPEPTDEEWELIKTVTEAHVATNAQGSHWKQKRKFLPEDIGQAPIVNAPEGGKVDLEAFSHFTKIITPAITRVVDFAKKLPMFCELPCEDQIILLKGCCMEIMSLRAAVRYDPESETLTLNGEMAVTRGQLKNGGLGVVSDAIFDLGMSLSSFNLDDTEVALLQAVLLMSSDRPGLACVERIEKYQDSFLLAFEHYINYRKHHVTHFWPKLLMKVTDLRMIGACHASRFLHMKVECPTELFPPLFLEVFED
# Procedure, shortened: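 Cells were plated and allowed to attach for 5 h, then dosed with compounds in DMSO at 11 concentrations for 18 h at 37C. Beta-lactamase reporter activity was measured via CCF4-AM FRET as the 460:530 nm ratio.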
# THRB (gene 7068) [11] = molecular target: THRB (gene 7068) (UniProt P10828); assay: TOX21_TRB_COA_Antagonist_Followup_ratio: Tox21 Thyroid Hormone Receptor beta Antagonism through Coactivator Recruitment Follow-Up Assay, Ratio (AID 2283967)
# Procedure, shortened: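 Coactivator (SRC-2) recruitment to purified GST-TRβ ligand-binding domain is monitored by terbium-to-fluorescein energy transfer, emission ratio 520:495 nm. DMSO wells define 0% and T3 wells 100% activity.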
# [12] = TOX21_TR_RXR_BLA_Antagonist_Followup_viability: Viability Assessment in the Tox21 Thyroid Hormone Receptor beta Retinoid X Receptor alpha (RXRa) Antagonism Beta-lactamase (BLA) Follow-Up Assay (AID 2283979)
# Procedure, shortened: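 RXRa-UAS-bla HEK293T cells seeded 2,500/well in phenol red-free DMEM with 2% charcoal-stripped FBS, attached 5 h, then exposed to compounds at 11 concentrations in triplicate for 16 h at 37C/5% CO2. Viability read by CellTiter-Glo ATP luminescence; bidirectional fit versus DMSO.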
# [13] = CCTE_Harrill_HTTr_Viability_MCF7: CCTE's 6-hour Cell Viability Assessment for the High-Throughput Transcriptomics (HTTr) Platform, in MCF-7 cells cultured in DMEM + 10% fetal bovine serum, Harrill Lab (AID 2284010; active = hit-call score of the fitted dose curve at least 0.9, where 1 is the maximum; inactive = score below 0.9)
# Procedure, shortened: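 Read-out is propidium iodide gain of signal by high-content imaging, reflecting membrane integrity loss. Measurements are taken 6 h after dosing, eight concentrations per chemical, with DMSO serving as baseline for bidirectional curve fitting.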
# [14] = CCTE_Harrill_HTTr_Apoptosis_MCF7: CCTE's 6-hour Apoptosis Assessment for the High-Throughput Transcriptomics (HTTr) Platform, in MCF-7 cells cultured in DMEM + 10% fetal bovine serum, Harrill Lab (AID 2284011; active = hit-call score of the fitted dose curve at least 0.9, where 1 is the maximum; inactive = score below 0.9)
# Procedure, shortened: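 MCF-7 cells in DMEM + 10% FBS exposed 6 h to chemicals over an eight-point dilution series. Caspase-3/7 activation imaged by high-content CellEvent Green staining; fitted bidirectionally versus DMSO.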
# [15] = TOX21_TRB_BLA_Antagonist_Followup_viability: Viability Assessment in the Tox21 Thyroid Hormone Receptor beta Antagonism Beta-lactamase (BLA) Follow-Up Assay (AID 2283961)
# Procedure, shortened: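 HEK293T cells with GAL4-human TRβ LBD and UAS-bla reporter, 3,000 cells/well in 2% charcoal-stripped FBS medium; 11-point concentrations in triplicate, 18 h at 37C. Viability from ATP by CellTiter-Glo luminescence, 30 min RT, same plates.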
# [16] = CCTE_Harrill_HTTr_CellCount_MCF7: CCTE's Cell Proliferation Assessment for the High-Throughput Transcriptomics (HTTr) Platform, Harrill Lab (AID 2284012);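 also: cells exposed to compound for six hours; intended direction is loss of nuclei count meaning fewer cells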
# Procedure, shortened: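 Cell count served as viability reporter: loss of Hoechst-stained nuclei, counted by high content imaging, marks decreased growth or survival. Exposure was 6 h in MCF-7 cells across eight concentrations, with DMSO as baseline.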
structure (smiles),measurement,setting,value
CC(=O)O[C@H]1CC[C@@]2(C)C(=CC[C@@H]3[C@@H]2CC[C@]2(C)C(C(C)=O)=CC[C@@H]32)C1,outcome,PGR (gene 5241) [1],inactive
same,AC50,PGR (gene 5241) [2],10 µM (active)
same,outcome,[3],inactive
same,outcome,[4],inactive
same,outcome,PGR (gene 5241) [5],inactive
same,AC50,PGR (gene 5241) [6],9.14 µM (active)
same,outcome,[7],inactive
same,outcome,[8],inactive
CC(=O)O[C@@]12CO[C@@H]1C[C@H](O)[C@@]1(C)C(=O)[C@H](O)C3=C(C)[C@@H](OC(=O)[C@H](O)[C@@H](NC(=O)OC(C)(C)C)c4ccccc4)C[C@@](O)([C@@H](OC(=O)c4ccccc4)[C@H]21)C3(C)C,outcome,[9],inactive
same,outcome,THRA (gene 7067),inactive
same,outcome,THRB (gene 7068) [10],inactive
same,outcome,THRB (gene 7068) [11],inactive
same,outcome,[12],inactive
CC(=O)c1cccc2ccccc12,outcome,[13],inactive
same,outcome,[14],inactive
Clc1ccccc1CN1CCc2sccc2C1,outcome,[3],inactive
same,outcome,[4],inactive
same,outcome,[7],inactive
same,outcome,[8],inactive
COC(=O)Nc1nc2ccc(S(=O)c3ccccc3)cc2[nH]1 (configuration not stated),outcome,[9],inactive
same,outcome,THRA (gene 7067),inactive
same,outcome,THRB (gene 7068) [10],inactive
same,outcome,[15],inactive
same,outcome,THRB (gene 7068) [11],inactive
same,outcome,[12],inactive
same,outcome,[13],inactive
same,outcome,[14],inactive
same,outcome,[16],inactive
O=C1c2ccccc2-c2n[nH]c3cccc1c23,outcome,[9],inactive
same,outcome,THRA (gene 7067),inactive
same,outcome,THRB (gene 7068) [10],inactive
same,outcome,[15],inactive
same,outcome,[12],inactive
Cc1nc2ccc(CN(C)c3ccc(C(=O)N[C@@H](CCC(=O)O)C(=O)O)s3)cc2c(=O)[nH]1,outcome,[9],inactive
same,outcome,THRB (gene 7068) [10],inactive
same,outcome,THRB (gene 7068) [11],inactive
same,outcome,[12],inactive
